# Reference: the supplement of paper PMC11402862
# System: PPARgamma LBD (GAL4 fusion)
# Test: luciferase reporter transactivation, fold of solvent control; higher = stronger receptor activation
# Details: HEK293T, exposure time: 24 h
# Description: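 HEK293T cells were transiently transfected with a GAL4-DBD fused to the ligand-binding domain of a human nuclear receptor (PPARα, PPARγ, PPARδ, FXR, LXRα, PXR, RARα or CAR), the GAL4-(UAS)5-TK firefly luciferase reporter and a Renilla luciferase normalisation plasmid. Cells were exposed to compound for 24 h in 0.5% DMSO. Firefly/Renilla luciferase was expressed as fold of the solvent control (=1). Values are the mean of 2-3 biological replicates; receptor agonists were used as positive controls.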
SMILES,luciferase reporter transactivation (concentration: 1 µM),luciferase reporter transactivation (concentration: 5 µM),luciferase reporter transactivation (concentration: 10 µM),luciferase reporter transactivation (concentration: 25 µM),luciferase reporter transactivation (concentration: 50 µM),luciferase reporter transactivation (concentration: 100 µM),luciferase reporter transactivation (concentration: 250 µM),luciferase reporter transactivation (concentration: 500 µM)
O=S(=O)(O)CCC(F)(F)C(F)(F)C(F)(F)C(F)(F)C(F)(F)C(F)(F)C(F)(F)C(F)(F)F [8:2 fluorotelomer sulfonic acid],0.851,0.861,0.922,0.905,1.04,1.31,1.04,0.846
O=S(=O)(O)CCC(F)(F)C(F)(F)C(F)(F)C(F)(F)C(F)(F)C(F)(F)F [6:2 fluorotelomer sulfonic acid],1.45,1.66,1.6,1.57,1.9,2.81,–,–
O=C(O)C(F)(F)C(F)(F)C(F)(F)C(F)(F)F [perfluoropentanoic acid],1.01,1.01,0.918,0.953,0.925,0.858,0.947,1.11
OCCC(F)(F)C(F)(F)C(F)(F)C(F)(F)C(F)(F)C(F)(F)F [6:2 fluorotelomer alcohol],1.1,1,0.973,1.1,1.09,0.563,1.25,1.1
Cc1c(C)c2c(c(C)c1O)CCC(C)(COc1ccc(CC3SC(=O)NC3=O)cc1)O2 (stereo unspecified) [troglitazone],–,–,27.7,–,–,–,–,–
